Data on ten compounds can be found in PubChem BioAssay.

The source made the active and inactive calls.

A short description of experiment [1]: E. coli DRC41 culture turbidity changes, primary screen, E. coli filamentation inducer project, strain DRC41, OD650, 48 h (AID 1152).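 Note: E. coli MC1000 strain DRC41 lacking acrAB efflux pump and sulA.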 To be noted: E. coli DRC41 (acrAB sulA), higher = more signal, called active from +8 up or from −8 down.
Experiment [2] can be described thus: small-molecule binders of probe aLefty1, primary screen, biochemical, small-molecule microarray, 635/667 nm fluorescence (AID 1153).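 Note: score merges spot fluorescence with signal-to-noise ratio from the scanned slide images.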 To be noted: higher = more signal.
Experiment [3] can be described thus: PSAC antagonists in infected red cells, primary screen, cell-based, P. falciparum Indochina, OD700, 1 h (AID 1154). Particulars: P. falciparum Indochina infected RBC osmotic lysis, higher = more signal, called active from +8 up or from −8 down.
The nature of experiment [4]: PSAC antagonists in infected red cells, primary screen, cell-based, P. falciparum Indochina, OD700, 2 h (AID 1155).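 Note: lysis reports solute entry through the parasite surface anion channel PSAC; channel blockers reduce lysis of infected cells.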 To be noted: P. falciparum Indochina infected erythrocytes, osmotic lysis OD700; higher = more signal, called active from +8 up or from −8 down.
Experiment [5] is described as follows: osmotic lysis modulators in infected erythrocytes, primary screen, PSAC antagonist project, cell-based, P. falciparum Indochina, OD700, 3 h (AID 1156). To be noted: higher = more signal, called active from +8 up or from −8 down.
Experiment [6] can be described thus: PSAC antagonists in infected red cells, primary screen, cell-based, P. falciparum Indochina, OD700, 18 h (AID 1157). To be noted: P. falciparum Indochina infected erythrocytes, osmotic lysis OD700, 18 h; higher = more signal, called active from +8 up or from −8 down.
Experiment [7] in a line: modulators of S6 phosphorylation in cells, primary screen, cell-based, A549, cytoblot, luminescence, serum-stimulated (AID 1158).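 Note: serum-stimulated A549 lung adenocarcinoma cells; signal is phosphorylated S6 detected by cytoblot immunostaining with HRP secondary.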 To be noted: A549 phospho-S6 cytoblot, 5 h, higher = more signal.
Experiment [8] deals with NADPH oxidase 2 (Homo sapiens) (UniProt P04839). Kind of experiment: NOX2-dependent H2O2 signal modulators, primary screen, NOX inhibitor project, cell-based, HEK293-NOX2, PMA-stimulated, Amplex Red fluorescence (AID 1159). Note: test concentration not given here. Particulars: 45 min, higher = more signal, called active from +8 up or from −8 down.
Experiment [9] addresses NADPH oxidase 4 (Homo sapiens) (UniProt Q9NPH5). As to the kind of experiment: NOX4-dependent H2O2 signal modulators, primary screen, NOX inhibitor project, cell-based, HEK293-NOX4, tetracycline-induced, Amplex Red fluorescence (AID 1160). To be noted: 45 min, higher = more signal, called active from +8 up or from −8 down.
Experiment [10] concerns the target NADPH oxidase 5 (Homo sapiens) (UniProt Q96PH1). Kind of experiment: NOX5-dependent H2O2 signal modulators, primary screen, NOX inhibitor project, cell-based, HEK293-NOX5, Amplex Red fluorescence (AID 1161). To be noted: HEK293-NOX5, ionomycin, 45 min, higher = more signal.

NADPH oxidase 5 (Homo sapiens), sequence (Q96PH1 whole entry, looked up): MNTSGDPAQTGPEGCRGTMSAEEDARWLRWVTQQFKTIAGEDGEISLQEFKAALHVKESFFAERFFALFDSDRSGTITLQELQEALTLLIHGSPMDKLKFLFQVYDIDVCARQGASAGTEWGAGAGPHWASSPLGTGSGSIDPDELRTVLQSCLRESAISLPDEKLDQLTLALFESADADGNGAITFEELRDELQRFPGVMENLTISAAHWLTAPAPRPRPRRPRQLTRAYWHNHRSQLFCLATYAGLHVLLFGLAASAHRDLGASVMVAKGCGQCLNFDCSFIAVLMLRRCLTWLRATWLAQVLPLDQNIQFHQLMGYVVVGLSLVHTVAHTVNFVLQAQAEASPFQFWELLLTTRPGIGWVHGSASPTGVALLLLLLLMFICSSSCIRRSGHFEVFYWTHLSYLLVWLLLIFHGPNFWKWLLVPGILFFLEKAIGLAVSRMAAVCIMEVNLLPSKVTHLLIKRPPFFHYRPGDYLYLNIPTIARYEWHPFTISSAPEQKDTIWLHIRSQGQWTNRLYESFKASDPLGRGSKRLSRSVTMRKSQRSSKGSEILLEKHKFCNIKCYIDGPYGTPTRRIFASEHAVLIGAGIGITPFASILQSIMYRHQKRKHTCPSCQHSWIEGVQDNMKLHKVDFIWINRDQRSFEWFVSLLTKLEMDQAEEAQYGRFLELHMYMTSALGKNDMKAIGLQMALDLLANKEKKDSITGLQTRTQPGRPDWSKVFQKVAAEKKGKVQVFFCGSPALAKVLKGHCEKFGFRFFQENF
NADPH oxidase 4 (Homo sapiens), sequence (Q9NPH5 whole entry, looked up): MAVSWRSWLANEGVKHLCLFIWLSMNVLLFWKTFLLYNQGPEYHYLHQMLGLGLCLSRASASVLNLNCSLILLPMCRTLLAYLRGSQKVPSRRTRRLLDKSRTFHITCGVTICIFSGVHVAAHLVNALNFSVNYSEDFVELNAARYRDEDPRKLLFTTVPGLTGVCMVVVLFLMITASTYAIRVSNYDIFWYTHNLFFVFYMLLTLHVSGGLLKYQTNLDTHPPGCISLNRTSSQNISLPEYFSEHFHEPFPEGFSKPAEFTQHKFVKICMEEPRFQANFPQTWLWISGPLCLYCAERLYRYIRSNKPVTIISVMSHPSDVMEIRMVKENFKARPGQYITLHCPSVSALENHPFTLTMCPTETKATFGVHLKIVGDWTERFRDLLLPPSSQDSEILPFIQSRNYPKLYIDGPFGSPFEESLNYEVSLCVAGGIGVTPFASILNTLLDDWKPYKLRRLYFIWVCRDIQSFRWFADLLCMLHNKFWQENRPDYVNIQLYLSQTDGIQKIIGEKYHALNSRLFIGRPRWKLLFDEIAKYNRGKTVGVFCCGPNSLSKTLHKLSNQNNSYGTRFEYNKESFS
NADPH oxidase 2 (Homo sapiens), sequence (P04839 whole entry, looked up): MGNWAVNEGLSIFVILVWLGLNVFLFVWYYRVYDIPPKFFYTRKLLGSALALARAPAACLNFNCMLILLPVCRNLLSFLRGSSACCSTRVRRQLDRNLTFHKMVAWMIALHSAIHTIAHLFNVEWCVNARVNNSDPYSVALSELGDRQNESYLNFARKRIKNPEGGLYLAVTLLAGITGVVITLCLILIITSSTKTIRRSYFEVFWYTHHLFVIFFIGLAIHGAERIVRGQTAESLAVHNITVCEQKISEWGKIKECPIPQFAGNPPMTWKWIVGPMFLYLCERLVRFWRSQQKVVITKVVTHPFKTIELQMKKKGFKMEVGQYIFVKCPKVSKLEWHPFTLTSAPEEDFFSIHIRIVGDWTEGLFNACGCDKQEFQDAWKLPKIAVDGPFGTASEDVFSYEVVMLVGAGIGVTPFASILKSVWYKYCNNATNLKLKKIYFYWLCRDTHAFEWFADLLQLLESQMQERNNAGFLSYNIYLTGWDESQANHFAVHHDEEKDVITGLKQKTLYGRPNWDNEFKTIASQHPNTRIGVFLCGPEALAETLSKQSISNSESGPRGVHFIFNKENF

Turning to `COc1ccc([C@H]2C[C@H]3C(Br)=C[C@@]2(CO)C(=O)[C@]32CO2)cc1`, the z-score in [1] was -0.532 (inactive); in experiment [3], -0.0473 (inactive); in experiment [4] it was 0.316 (inactive); in experiment [5] it was -0.231 (inactive); in experiment [6], -0.039 (inactive); in [7] it was -0.578. In addition, the figures for the z-score in experiment [8], in experiment [9] and in experiment [10] were 0.24 (inactive), 0.624 (inactive) and -0.268, respectively. Moreover, the composite z-score in experiment [2] was -0.144.

On to `NC(=O)[C@@]1(Cc2ccccc2)N=C(c2ccc(OCCCO)cc2)O[C@H]1c1ccccc1`, for which the z-score is 1.53 (inactive) in [1]; 16.3 (active) in experiment [3]; 2.07 (inactive) in [4]; 0.59 (inactive) in [5]; 0.639 (inactive) in [6]; 0.151 in experiment [7]. In addition, the z-score in experiment [8] is -0.281 (inactive); in experiment [9], 0.211 (inactive); in experiment [10] it was 0.495. In experiment [2], this compound showed a composite z-score of 0.232.

On to `O=C1[C@H]2C=C(I)[C@H](C[C@@H]2OCCCCO)[C@@]12CO2`, for which the z-score in experiment [1] was -0.989 (inactive); in experiment [3], 1.01 (inactive); in experiment [4], -0.171 (inactive); in experiment [5], 0.282 (inactive); in experiment [6] it was -0.039 (inactive); in experiment [7] it was 0.764. Further, the z-score was -0.0538 (inactive) in experiment [8], 0.491 (inactive) in experiment [9] and -0.584 in experiment [10]. This compound also returned a composite z-score in experiment [2] of 0.0437.

For the compound `C=C(CCCC)/C(=C/C[C@H](OC(=O)c1ccncc1)c1ccc(OCCO)cc1)c1cc(C(=O)OC)ccc1OC`, the z-score is 0.695 (inactive) in experiment [1]; 20.9 (active) in [3]; 1.88 (inactive) in [4]; 2.24 (inactive) in [5]; -0.722 (inactive) in experiment [6]; 0.769 in experiment [7]. Further, the z-score in experiment [8] is -1.96 (inactive); in experiment [9], -1.3 (inactive); in [10] it was -2.54. In addition, the composite z-score in experiment [2] is -0.103.

As to `CC(C)(C)OC(=O)CC[C@]1(C(N)=O)N=C(c2ccc(OCCCO)cc2)O[C@H]1c1ccccc1`, the z-score in [1] was -0.179 (inactive); in experiment [3], 6.16 (inactive); in [4], -0.927 (inactive); in experiment [5], -0.524 (inactive); in experiment [6], -0.367 (inactive); in experiment [7], 0.0312. Besides, the z-score in [8] is 0.266 (inactive); in experiment [9], -1.12 (inactive); in experiment [10] it was 0.814. This compound also had a composite z-score in experiment [2] of 0.762.

As to `O=C(NCc1ccccc1)[C@@H]1c2ccccc2C(=O)N(C2Cc3ccccc3C2)[C@H]1c1ccc(CO)cc1`, the z-score was -1.25 (inactive) in [1]; 3.46 (inactive) in experiment [3]; -0.627 (inactive) in [4]; -0.0549 (inactive) in experiment [5]; 0.353 (inactive) in experiment [6]; -0.543 in experiment [7]. In addition, the z-score in [8] is -0.0422 (inactive); in [9] it was -1.3 (inactive); in [10], -1.41. The compound also gave a composite z-score in [2] of 0.315.

As to `COC(=O)C(CC#Cc1ccc2c(c1)[C@]1(C(=O)N2)[C@H](c2ccccc2OCCO)N2[C@H](c3ccccc3)[C@H](c3ccccc3)OC(=O)[C@H]2[C@@H]1C(N)=O)C(=O)OC`, the z-score in [1] was 0.793 (inactive); in experiment [3], 7.57 (inactive); in [4], 2.02 (inactive); in experiment [5], 1.44 (inactive); in experiment [6] it was 1.2 (inactive); in experiment [7], -0.0528. For the same compound, the z-score in experiment [8] was 2.12 (inactive); in [9], 0.696 (inactive); in experiment [10] it was 1.51. This compound also came in with a composite z-score in experiment [2] of 1.81.

Take `CC(=O)NCCCC[C@@H]1NC(=O)[C@H]2C[C@@H](C(=O)NCCCCCNC(=O)CS)[C@@H](c3ccc(O)cc3)N2C1=O`: the z-score was -0.0078 (inactive) in experiment [1]; 1.94 (inactive) in [3]; 0.811 (inactive) in experiment [4]; -0.952 (inactive) in experiment [5]; 0.425 (inactive) in experiment [6]; -0.591 in [7]. For the same compound, the z-score was 0.772 (inactive) in experiment [8], -2.06 (inactive) in experiment [9] and -0.294 in [10]. In addition, the composite z-score in [2] is -0.12.

As to `CCOC(=O)[C@H]1C/C=C/C[C@H](C(=O)OCC)C(=O)O[C@H]2[C@@H](OC)O[C@H](CO)[C@@H](OC(=O)c3ccc(Br)cc3)[C@@H]2OC1=O`, the z-score in experiment [1] was -0.365 (inactive); in [3], 2.35 (inactive); in experiment [4] it was 1.54 (inactive); in experiment [5], -0.128 (inactive); in [6], 0.877 (inactive); in [7] it was 0.0379. Besides, the z-score in experiment [8] is -1.81 (inactive); in experiment [9], -0.145 (inactive); in experiment [10], -1.24. Moreover, the composite z-score in experiment [2] was -0.0349.

As to `C=C(C(=O)CC[C@H](OC(C)=O)c1ccccc1OCCO)C(C)C`, the z-score in experiment [1] is 0.0974 (inactive); in [3], 2.27 (inactive); in experiment [4], 2.54 (inactive); in experiment [5], -4.78 (inactive); in experiment [6] it was -0.431 (inactive); in [7], 0.66. Further, the figures for the z-score in [8], in experiment [9] and in experiment [10] were -5.71 (inactive), -2.22 (inactive) and -3.36, respectively. Moreover, the composite z-score in [2] is -0.147.
